The panel holds about 83,000 compounds, 20% with a hit somewhere; the sample as a whole holds those more often.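 Cells were grown in 96-well plates and exposed to the test compound at a single concentration for 48 hours; results are reported as percent growth, with values below 10 considered active.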 Calls of active or inactive are those of the source.

In the assay the test system is HL-60(TB) leukemia. Description: NCI-60 one-dose screen, 48 h (100 = growth as untreated, 0 = no growth, -100 = all killed). Conditions: 10 µM unless noted.
`N#C/C(=C\c1ccc([N+](=O)[O-])cc1)n1nnc2cc(F)c(F)cc21`: the growth was -27% (active).
Consider `O=C(COCc1c(-c2ccccc2)no[n+]1[O-])Nc1ccc(C(=O)/C=C/c2ccc3c(c2)OCO3)cc1`, for which the growth was 88.7% (inactive).
With `Cc1ccc(Cl)cc1NC(=O)c1cc2ccccc2cc1O`, the growth is -49.5% (active).
Turning to `COc1ccc2c(c1)oc1c(C)c3c(c(C)c12)C(=O)N(CCN1CCOCC1)C3=O`, the growth was 87.6% (inactive).
For `CCOc1ccc2c(c1)c(C)cc(C)[n+]2CC`, the growth is 61.5% (inactive).
On to `Cc1c(Cl)cccc1NC(=O)CN1CCOCC1`, for which the growth is 81.7% (inactive).
Take `O=C(NCCCCCCCNC(=O)OCc1ccc2c(Cl)cc(Cl)c(O)c2n1)OCc1ccc2c(Cl)cc(Cl)c(O)c2n1`: the growth was -45.9% (active).
In the case of `NNc1ncccn1`, the growth is 103% (inactive).
As to `COc1cnc2c(c1)C(=O)c1c-2n(CCCN2CCCC2)c(=O)c2cc(Cl)ccc12`, the growth is 27.9% (inactive).
Turning to `COc1cccc(/C=C/C(=O)c2sc(Nc3ccc(O)cc3)nc2C)c1`, the growth is 78.8% (inactive).
For `CS(=O)(CCCCN=C=S)=NC(=O)c1c(F)c(F)c(F)c(F)c1F` (stereo not given), the growth is 72.5% (inactive).
The result for `COc1cc2nnc3c4cccnc4[nH]c3c2cc1OC` reads -54.3% (active); that for `CCC(=O)OC1=CN2C(=NC(c3ccc(N)cc3)=CC2c2cc(OC)c(OC)c(OC)c2)S1` (stereo not given), 36.5% (inactive).
Take `CCOC(=O)c1c(C(F)(F)F)n([O-])c2ccc(OC)cc2[n+]1=O`: the growth was -9.6% (active).
Regarding `O=C(COc1cc(O)c2c(=O)cc(-c3ccccc3)oc2c1)Nc1ccccc1C(F)(F)F`, the growth was 55% (inactive).
For `NS(=O)(=O)c1ccc(-n2nc(C(=O)N/N=C\c3ccc(F)cc3)cc2-c2ccc(Br)cc2)cc1` the value was 71% (inactive); for `CCCCCCCCCCOC(=O)c1nn(C(C)=O)c2cc(C)c(C)cc12`, 101% (inactive).
Turning to `COc1ccc(/C=C2\Oc3cc(OCCCN4CCCC4)ccc3C2=O)c(OC)c1`, the growth was 96.2% (inactive).
The result for `Cc1cc2nc3c4cc([N+](=O)[O-])cc([N+](=O)[O-])c4n(CCN(C)C)c3nc2cc1C` reads 98.2% (inactive); that for `CC1(C)N=C(N)N=C(N)N1c1cccc(CCCCOc2ccccc2)c1`, 13.6% (inactive); that for `FC(F)(F)c1ccc(-c2ncc(-c3ccc(C(F)(F)F)cc3)c(NCc3cc(C(F)(F)F)cc(C(F)(F)F)c3)n2)cc1`, 71.7% (inactive).
For `C[C@H]1C=C(C[C@@H](O)CC#CC#CCCCCC[C@@H](O)[C@H]2CCC(=O)O2)C(=O)O1` the value was 99.1% (inactive); for `O=c1[nH]cnc2nc[nH]c12`, 117% (inactive).
For the molecule `COC(=O)[C@]12CC[C@@H](C)[C@H](C)[C@@H]1C1=CC[C@@H]3[C@@]4(C)C(C=O)=C[C@@](C)(CO)C4=CC[C@@]3(C)[C@]1(C)CC2`, the growth was 16.1% (inactive).
Turning to `NC(=O)C(=O)c1ccccc1NC=O`, the growth was 101% (inactive).

For the origin of these results see PubChem BioAssay (NCI).
